{
  "source": "PubChem BioAssay (Tox21)",
  "note": "Results filed as inconclusive are left out. A call without a number means that no potency is given here. Calls of active or inactive are those of the source. Calls follow the shape of the full dose curve.",
  "data": [
    {"target": "Progesterone receptor (Homo sapiens) (UniProt P06401)", "sequence (P06401 whole entry, looked up)": "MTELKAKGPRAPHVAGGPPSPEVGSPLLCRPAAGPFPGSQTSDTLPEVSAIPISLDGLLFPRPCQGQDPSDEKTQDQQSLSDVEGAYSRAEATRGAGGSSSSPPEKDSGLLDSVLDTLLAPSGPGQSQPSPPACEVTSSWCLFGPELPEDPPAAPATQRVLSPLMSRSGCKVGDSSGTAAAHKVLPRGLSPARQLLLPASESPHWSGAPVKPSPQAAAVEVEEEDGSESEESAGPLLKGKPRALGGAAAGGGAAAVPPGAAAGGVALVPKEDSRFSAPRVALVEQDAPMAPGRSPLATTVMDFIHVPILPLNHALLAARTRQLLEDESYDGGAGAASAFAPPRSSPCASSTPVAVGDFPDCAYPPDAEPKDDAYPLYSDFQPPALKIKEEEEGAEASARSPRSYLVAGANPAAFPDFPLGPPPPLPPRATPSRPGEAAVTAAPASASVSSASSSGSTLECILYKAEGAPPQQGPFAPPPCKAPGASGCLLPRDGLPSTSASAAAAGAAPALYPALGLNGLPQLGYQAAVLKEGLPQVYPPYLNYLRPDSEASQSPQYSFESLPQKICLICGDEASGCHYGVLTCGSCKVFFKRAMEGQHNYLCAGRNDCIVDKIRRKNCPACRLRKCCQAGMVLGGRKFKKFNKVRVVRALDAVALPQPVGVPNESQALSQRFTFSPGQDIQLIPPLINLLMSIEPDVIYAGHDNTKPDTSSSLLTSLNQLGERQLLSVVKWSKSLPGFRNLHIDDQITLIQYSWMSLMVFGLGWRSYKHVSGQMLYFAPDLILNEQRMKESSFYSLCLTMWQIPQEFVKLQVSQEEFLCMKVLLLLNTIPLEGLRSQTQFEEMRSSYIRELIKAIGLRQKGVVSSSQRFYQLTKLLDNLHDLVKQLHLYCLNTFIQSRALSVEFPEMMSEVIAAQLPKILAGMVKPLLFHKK", "assay": "qHTS assay to identify small molecule agonists of the progesterone receptor (PR) signaling pathway (AID 1346784); also: nearly all actives have a fitted effect of over 30% in size", "conditions": "PR-UAS-bla HEK293T, beta-lactamase FRET ratio, 16 h; series mostly up to 92.4 µM", "description": "U.S. Tox21 Program National Center for Advancing Translational Sciences [NCATS] NIH Chemical Genomics Center [NCGC] U.S. Environmental Protection Agency [EPA] National Institutes of Environmental Health Sciences [NIEHS] National Toxicology Program [NTP] U.S. Food and Drug Administration [FDA] […] Endocrine disrupting chemicals (EDCs) and their interactions with steroid hormone receptors like PR causes disruption of normal endocrine function. To identify the compounds that activate PR signaling, a PR-UAS-bla GripTite cell line i.e. PR-UAS-bla HEK 293T (Invitrogen, Carlsbad, CA, USA) containing a beta-lactamase reporter gene under the control of an Upstream Activator Sequence (UAS) was used to screen Tox21 10K compound library.\nTox21 Assay Protocol Summary: PR-UAS-bla HEK 293T cells were dispensed at 3,000 cells/5 uL of assay medium containing 2% charcoal stripped FBS per well into black wall/clear-bottom 1536-well plates using a Multidrop Combi (ThermoFisher Scientific, Waltham, MA) dispenser. After the assay plates were incubated at a 37C and 5% CO2 for 6hr, 23 nL of compounds dissolved in DMSO, positive controls or DMSO only was transferred to the assay plate by a Pintool station (Kalypsys, San Diego, CA). The plates were incubated at 37C and 5% CO2 for 16hr. Then 1 uL of LiveBLAzer B/G FRET substrate was added using a BioRAPTR FRD (Flying Reagent Dispenser, Aurora Discovery, San Diego, CA). After the plates were incubated at room temperature for 2 hours, fluorescence intensity was measured by an Envision plate reader (PerkinElmer, Shelton, CT).", "values": [
      {"smiles": "CCN(CC)CCOC(=O)C(C)(c1ccccc1)c1ccccc1", "Potency": "inactive"},
      {"smiles": "COC(=O)COc1ccc(Cl)cc1Cl", "Potency": "inactive"},
      {"smiles": "O=[N+]([O-])c1cccc2cccnc12", "Potency": "inactive"},
      {"smiles": "CC(C(=O)c1ccccc1)N(C)C", "note": "(stereo not given)", "Potency": "inactive"},
      {"smiles": "O=C(CCN1CC1)OCC(CO)(COC(=O)CCN1CC1)COC(=O)CCN1CC1", "Potency": "inactive"},
      {"smiles": "O=[N+]([O-])c1cc(Cl)c(Cl)c(Cl)c1", "Potency": "inactive"},
      {"smiles": "COC(=O)c1ccccc1S(=O)(=O)NC(=O)Nc1nc(C)cc(C)n1", "Potency": "inactive"},
      {"smiles": "COP(N)(=S)Oc1ccccc1C(=O)OC(C)C", "note": "(stereo not given)", "Potency": "inactive"},
      {"smiles": "Fc1cc(Br)ccc1CBr", "Potency": "inactive"},
      {"smiles": "Cc1nc(N)nc(N)n1", "Potency": "inactive"},
      {"smiles": "NC(=O)c1cc([N+](=O)[O-])cc([N+](=O)[O-])c1", "Potency": "inactive"},
      {"smiles": "CC1=C(C(=O)Nc2ccccc2)S(=O)(=O)CCO1", "Potency": "inactive"},
      {"smiles": "O=P(O)(Oc1ccccc1)Oc1ccccc1", "Potency": "inactive"},
      {"smiles": "O=NN1CCN(N=O)CC1", "Potency": "inactive"},
      {"smiles": "O=C(Nc1ccccc1)c1ccccc1I", "Potency": "inactive"},
      {"smiles": "CCOP(=S)(OCC)SCSP(=S)(OCC)OCC", "Potency": "inactive"},
      {"smiles": "COc1cc(OC)nc(Oc2cccc(Oc3nc(OC)cc(OC)n3)c2C(=O)O)n1", "Potency": "inactive"},
      {"smiles": "Nc1cc(Cl)ccc1O", "Potency": "inactive"},
      {"smiles": "CCCCP(CCCC)CCCC", "Potency": "inactive"},
      {"smiles": "CNNC", "Potency": "inactive"},
      {"smiles": "O=C1OC(=O)C2C1C1(Cl)C(Cl)=C(Cl)C2(Cl)C1(Cl)Cl", "note": "(stereo not given)", "Potency": "inactive"},
      {"smiles": "OC(c1ccc(F)cc1)(c1cncnc1)c1ccccc1Cl", "note": "(stereo not given)", "Potency": "inactive"},
      {"smiles": "COP(=S)(OC)Oc1c(Cl)cc(C)cc1Cl", "Potency": "inactive"},
      {"smiles": "CNC(=O)O/N=C(\\C)SC", "Potency": "inactive"},
      {"smiles": "CCC(Cl)[N+](=O)[O-]", "note": "(stereo not given)", "Potency": "inactive"},
      {"smiles": "N#Cc1c(Cl)cccc1Cl", "Potency": "inactive"},
      {"smiles": "COC(=O)C(C)Oc1ccc(Oc2ccc(Cl)cc2Cl)cc1", "note": "(stereo not given)", "Potency": "inactive"},
      {"smiles": "CCOC(=O)NC(=S)Nc1ccccc1NC(=S)NC(=O)OCC", "Potency": "inactive"},
      {"smiles": "CCOP(=S)(Oc1cnc(C(C)(C)C)nc1)OC(C)C", "note": "(stereo not given)", "Potency": "inactive"},
      {"smiles": "CC(COc1ccc(Oc2ccccc2)cc1)Oc1ccccn1", "note": "(stereo not given)", "Potency": "inactive"},
      {"smiles": "CS(=O)(=O)c1cc(C(F)(F)F)ccc1C(=O)c1cnoc1C1CC1", "Potency": "inactive"},
      {"smiles": "O=C1OC(c2ccc(O)c(S(=O)(=O)O)c2)(c2ccc(O)c(S(=O)(=O)O)c2)c2c(Br)c(Br)c(Br)c(Br)c21", "Potency": "inactive"},
      {"smiles": "CCCCc1c(C)nc(NCC)[nH]c1=O", "Potency": "inactive"},
      {"smiles": "CC(C)(C)C(=O)C(Oc1ccc(Cl)cc1)n1cncn1", "note": "(stereo not given)", "Potency": "inactive"},
      {"smiles": "CCN(CC)C(C)C(=O)c1ccccc1", "note": "(stereo not given)", "Potency": "inactive"},
      {"smiles": "CC(C)COP(=O)(OCC(C)C)OCC(C)C", "Potency": "inactive"},
      {"smiles": "N#CCCC#N", "Potency": "inactive"},
      {"smiles": "CCOc1nc(C(Cl)(Cl)Cl)ns1", "Potency": "inactive"},
      {"smiles": "Cc1cc(C)c(C(=O)P(=O)(C(=O)c2c(C)cc(C)cc2C)c2ccccc2)c(C)c1", "Potency": "inactive"},
      {"smiles": "CNC(=O)Oc1ccc(N(C)C)c(C)c1", "Potency": "inactive"}
    ]}
  ]
}
